HCV inh: HCV inhibition; AID 651820; Huh7.5.1 HCVcc-Cre infection, luciferase reporter, 44 h; 3.4% of 340,000 active; Potency, µM (doses to about 41.8 µM), inactives show top-dose activity change, negative = inhibition, most hits filed as inhibitors; also: potency is read from the fitted curve at half-maximal effect; % is scaled to controls: 0 for no effect and ±100 for the full control effect
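After 44 h co-culture of compound, cells and HCVcc-Cre (~0.5 moi), substrate is added for 15 min at room temperature and luciferase measured over 15 sec. Cells were seeded at 1,000/well and pre-cultured 4 h.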
Pf growth 48h: inhibits P. falciparum growth in the first generation, 48 h; P. falciparum luciferase growth in erythrocytes, 48 h; Potency, µM (top dose mostly 28.7 µM), for inactives: at the top dose activity change, negative = inhibition, usual class: inhibitors; AID 504832; 5.9% of 310,000 active; also: potency is read from the fitted curve at half-maximal effect; % is scaled to controls: 0 for no effect and ±100 for the full control effect
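Firefly luciferase activity from engineered P. falciparum reports growth; inhibitors lower the luminescent signal. Cultures contained 2% hematocrit erythrocytes at 0.1% final parasitemia.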
CHX counter: counter-screen hit for Shiga toxin inhibitors, cycloheximide | cell reporter, cycloheximide protein synthesis inhibition counterscreen | max response, % | 12% of 300,000 active; in the data active = max response mostly above about 13%, no sharp cut-off; inactive = mostly below about 14%; also: read at 38.3 µM for the half of the compounds with a filed dose; 0% is about no effect
Shiga toxin inh: Shiga toxin inhibition. Vero cells, Shiga toxin protein synthesis inhibition reporter. inhibition, % at 38.7 µM. 9.2% of 290,000 active; in the data active = inhibition mostly above about 28%, no sharp cut-off; inactive = mostly below about 43%; also: 0% is about no effect
Pf growth 96h: P. falciparum growth inhibition at 96 hours | P. falciparum luciferase reporter growth, 96 h | Potency, µM (titrated, usually from 28.7 µM), for inactives: top-dose activity change, negative = inhibition, usual class: inhibitors | 6.9% of 320,000 active; also: potency is read from the fitted curve at half-maximal effect; % is scaled to controls: 0 for no effect and ±100 for the full control effect
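Delayed-death screen, second-generation endpoint: infected erythrocytes, 2% hematocrit, 0.05% parasitemia final; 96 hours at 37 C, 5% CO2; luciferase detection reagent; luminescence decrease equals reduced growth.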
AMA1-RON2 inh: AMA1-RON2 (P. falciparum) interaction inhibition; AlphaScreen AMA1-biotinylated RON2 peptide binding; Potency, µM (titrated, usually from 58.2 µM), without a hit: top-dose activity change, negative = inhibition, hits mostly inhibitors; 0.2% of 360,000 active; AID 720542;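 also: potency is read from the fitted curve at half-maximal effect; 0% = vehicle wells and -100% = peptide control; nearly all actives have a fitted effect of over 45% in size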
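AMA1 (3D7) with his tag at 25 nM final met compounds first, then biotinylated RON2 peptide at 25 nM; detection used donor plus acceptor beads, 10 µg/mL apiece, read by AlphaScreen after 30 min at room temperature.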
HCV confirm: HCV inhibition, cherry-pick confirmation | shares compounds with HCV inh | HCVcc-Cre infectious virus cell assay, luciferase, inhibition | Potency, µM (titrated, usually from 41.8 µM), for inactives: at the top dose activity, negative = inhibition, most hits filed as inhibitors | 78% of 640 active; also: potency is read from the fitted curve at half-maximal effect; nearly all actives have a fitted effect of over 80% in size
HCV cytotox: toxic to HCV host cells, flagging false HCV inhibitors. shares compounds with HCV inh. HCV host cell line cytotoxicity counterscreen. Potency, µM (doses to about 41.8 µM), inactives show at the top dose activity change, negative = cytotoxicity, most hits filed as inhibitors. 22% of 640 active. AID 720576;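 also: potency is read from the fitted curve at half-maximal effect; 44 h compound exposure; % is scaled to controls: 0 for no effect and ±100 for the full control effect; nearly all actives have a fitted effect of over 55% in size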
An asterisk follows results filed as active; ? = inconclusive; . = no result shown; [ ] = another dose, or the depositor's remark. Most compounds without a hit are left out; they make up all but 21% or so of the library. Unless noted, calls follow the shape of the dose curve; as a rule, active = well fitted curve in the direction sought with a large enough effect; inconclusive = small, poorly fitted or top-dose-only effect, or another doubt; inactive = no such curve, though single readings can be large; an effect the other way counts as inactive or inconclusive.

SMILES | HCV inh | Pf growth 48h | CHX counter | Shiga toxin inh | Pf growth 96h | AMA1-RON2 inh | HCV confirm | HCV cytotox
Cc1cc(C(=O)N/N=C/c2ccc(O)c(O)c2O)c(C)n1-c1ccccc1 | 5.62µM* | 11.7µM* | 54.0* | 73.4* | 1.3% | 27.4% | 12.5µM* | ?
CCCc1cc(=O)[nH]c(SCC(=O)CSc2nc(CCC)cc(=O)[nH]2)n1 | 8.0% | 5.4% | -2.9 | 19.2 | -20.4% | 86.0% | . | .
CC(=O)N/C(=C\c1ccccc1)C(=O)OCc1cccc(S(=O)(=O)N(C)C)c1 | ? | ? | 1.2 | 3.1 | ? | -5.2% | . | .
COc1ccc(C(=O)O)cc1S(=O)(=O)Nc1ccccc1-c1ccccc1 | 7.9% | 1.9% | -2.1 | 23.5 | 17.9% | 2.3% | . | .
COc1ccc(-c2csc(NC(=O)C3CSC4(C)CCC(=O)N34)n2)c(OC)c1 (stereo not drawn) | 8.91µM* | -26.6% | . | . | ? | -17.9% | 28µM* | -14.8%
CC(C)(C)CC(C)(C)NC(=O)/C=C/C(=O)O | 7.0% | 1.7% | -2.2 | -2.5 | 17.6% | -11.8% | . | .
CCc1ccccc1NC(=S)/N=C(\N)Nc1nc(C)c2cc(C)ccc2n1 | ? | 2.94µM* | 3.1 | 10.8 | ? | 26.2% | 9.95µM* | ?
Cc1ccc(S(=O)(=O)NCc2ccncc2)cc1 | 2.82µM* | . | -4.2 | -6.9 | 3.9% | -10.9% | 2.23µM* | 8.87µM*
O=c1oc(C2(O)CCCCC2)cc2ccc(-c3ccc4[nH]ccc4c3)cc12 | 1.12µM* | . | . | . | . | 18.3% | ? | -13.9%
Cc1ccccc1C(=O)Nc1ccccc1-c1nnn(CC(=O)Nc2ccc3c(c2)OCCO3)n1 | 5.01µM* | ? | 38.3* | 41.4 | 90.8% | 8.1% | ? | -11.3%
O=C(NNc1ccnc2cc(Cl)ccc12)C1CCCCC1 | 2.82µM* | 1.65µM* | 2.1 | 17.7 | 1.04µM* | 4.4% | 0.887µM* | 1.58µM*
O=C(CN1C2=NCCN2c2ccccc21)C12CC3CC(CC(C3)C1)C2 | ? | ? | -3.7 | -2.5 | -13.7% | -1.3% | 28µM* | 10.7%
CC(=O)Nc1ccc(S(=O)(=O)NCCC(=O)N2CCCCC2)cc1 | 9.6% | -21.6% | . | . | 7.6% | -23.9% | . | .
C[C@@H]1CN([C@@H](C)CO)C(=O)c2cc(NS(C)(=O)=O)ccc2O[C@@H]1CN(C)S(=O)(=O)c1ccccc1 | -3.3% | . | . | . | . | 0.0% | . | .
CC(C)=CCC/C(C)=C/CNC(=O)C[C@H]1C[C@H](C(=O)N2CCCCC2)[C@@]2(C)c3[nH]c4cc(CCC(=O)N(C)C)ccc4c3CCN2C1=O | 7.94µM* | . | . | . | . | -25.0% | 25µM* | ?
C#CCOCCOCCOCCNc1nc(N2CCN(C(=O)[C@H](CO)n3cc([C@@H](N)C(C)C)nn3)CC2)nc(N2CCN(C(=O)[C@H](CO)n3cc([C@@H](N)C(C)C)nn3)CC2)n1 | -7.2%[8.37 µM] | . | . | . | . | 30.0% | . | .
S=C(NCc1ccccc1)Nc1cccc2cnccc12 | 2µM* | 21.5% | -1.4 | -11.8 | 6.8% | -1.5% | 7.05µM* | 9.95µM*
O=C1NC(=O)N(c2ccc3c(c2)OCO3)C(=O)/C1=C/c1ccsc1 | 21.9% | 8.8% | 9.1 | -8.8 | 1.5% | 15.5% | . | .
Cc1cccc(C)c1NC(=S)N1CCCN(Cc2ccc(F)cc2)C1 | -17.2% | -15.7% | 0.7 | -3.2 | 44.6% | 22.7% | . | .
CCOc1ccc2nc(N/C(N)=N/C(=S)Nc3cccc(C)c3)nc(C)c2c1 | 5.62µM* | ? | -2.9 | -11.5 | ? | 45.1% | 7.91µM* | -18.6%
Cc1nc(N)nc(N)c1CCCc1ccc(Cl)c(Cl)c1 | 3.98µM* | . | . | . | . | -14.6% | 7.05µM* | ?
CNC(=S)Nc1ccc(N2CCN(c3ccc(C(F)(F)F)cn3)CC2)nc1 | 2.51µM* | ? | -1.3 | -5.8 | 6.2% | 0.5% | 4.99µM* | ?
COc1ccc(C(=O)CSc2nc(-c3ccccn3)nc(C)c2Cl)cc1 | 4.47µM* | ? | -1.7 | -7.2 | ? | 5.6% | 22.3µM* | 4.45µM*
COc1ccc(-c2sc3ccc(N4CCOCC4)cc3c2C#CCO)cc1 | 3.16µM* | . | . | . | . | -5.6% | 4.45µM* | 4.99µM*
CC(C)Cn1c(N)c(C(=O)CSc2ccccc2)c(=O)n(C)c1=O | ? | 21.4% | 2.7 | 17.8 | 1.5% | 3.2% | 7.91µM* | ?
SMILES | HCV inh | Pf growth 48h | CHX counter | Shiga toxin inh | Pf growth 96h | AMA1-RON2 inh | HCV confirm | HCV cytotox
Cc1ccc(-c2cc(C(=O)OCn3nnc4ccccc4c3=O)c3ccccc3n2)cc1 | -2.6% | -21.0% | 1.0 | -4.5 | 16.3% | 6.9% | . | .
CC(=O)Nc1ncc([N+](=O)[O-])s1 | . | -4.1% | . | . | -5.3% | . | . | .
O=C(c1ccccc1F)n1c2c(c3ccccc31)CCCC2 | ? | -4.3% | 1.1 | -1.8 | ? | 8.8% | . | .
Cc1onc(-c2ccccc2)c1-c1nnc(-c2ccccc2C(F)(F)F)o1 | ? | 37.0% | 4.4 | -8.5 | 38.2% | 3.1% | 25µM* | -30.7%
CC(C)Sc1nc2c(c(=O)[nH]c(=O)n2C)n1Cc1ccccc1 | ? | -5.2% | 0.6 | -3.0 | 0.0% | -14.6% | -26.3% | 14.0%
Cc1cc(=O)n2c3ccccc3n(CC(O)CN3CCCC3)c2c1C#N (stereo not drawn) | 2µM* | ? | -1.3 | 14.9 | ? | -3.9% | 12.5µM* | -21.7%
Cc1cc2c(s1)c1cnn(Cc3c(F)cccc3F)c(=O)c1n2C | . | . | -0.5 | 2.7 | . | . | . | .
Cc1csc(SCC(=O)Nc2ccccc2[N+](=O)[O-])n1 | -7.3% | 43.9% | 23.6 | 62.5 | 31.9% | -20.8% | . | .
CNc1ccc2nc3ccccc3[n+](C)c2c1 | 3.16µM* | 0.165µM* | 35.2* | 66.6* | 0.165µM* | ? | 12.5µM* | 14.1µM*
CCOC(=O)C1C(c2cccc([N+](=O)[O-])c2)C2C(=O)NN=C2CC1(C)O (stereo not drawn) | 4.4% | 5.4% | -4.2 | 15.2 | 20.3% | 5.4% | . | .
CCOC(=O)c1ccc(N=C2SC(C(=O)Nc3ccc(C(=O)O)cc3)CC(=O)N2Cc2cccs2)cc1 (stereo not drawn) | 28.5% | ? | -3.7 | 22.3 | 12.8% | -9.7% | . | .
Cc1nc2ccccc2n1Cc1ccc(Br)cc1 | 2.51µM* | . | . | . | . | -10.7% | 1.99µM* | 1.99µM*
COCCNc1c(-c2ccc(O)cc2)nc2ccc(Cl)cn12 | ? | 3.8% | 12.8 | 35.8 | -14.2% | -0.5% | . | .
O=C(Nc1ncnc2c1ncn2[C@@H]1O[C@@H]2COP(=O)(O)O[C@H]2[C@H]1O)c1ccccc1 | . | . | -7.0 | -11.1 | . | . | . | .
Cc1cc(Nc2cccc(F)c2)nc(-c2ccccc2O)n1 | 4.47µM* | ? | 14.2 | 24.9 | 2.1% | 33.2% | 7.91µM* | -2.2%

Screens: PubChem, National Center for Advancing Translational Sciences (NCATS)
